# Paper PMC7826789 (International Journal of Molecular Sciences, 2021)
compound,measurement,setting,value
Cn1cc(-c2ccc3c(c2)CCN3C(=O)Cc2cccc(C(F)(F)F)c2)c2c(N)ncnc21 [GSK2606414],Kinases covered,EIF2AK3,EIF2AK3
Cc1cccc(CC(=O)N2CCc3c2ccc(-c2cn(C)c4ncnc(N)c24)c3F)n1 [GSK2656157],Kinases covered,EIF2AK3,EIF2AK3
COC(=O)Nc1nc2ccc(Oc3ccc(NC(=O)Nc4cc(C(F)(F)F)ccc4F)cc3)cc2s1.Cl [GW693917A],Kinases covered,EPHA2,EPHA2
COc1cc2ncnc(Nc3cccc(Cl)c3F)c2cc1O[C@H]1CC[C@H]([C@@H]2NCCNC2=O)CC1 [BI00133844],Kinases covered,EPHA6,EPHA6
same,Kinases covered,EPHB4,EPHB4
COc1cc2ncnc(Nc3cccc(Cl)c3F)c2cc1O[C@H]1CC[C@@]2(CC1)NCCNC2=O [BI00113608],Kinases covered,EPHA6,EPHA6
same,Kinases covered,EPHB4,EPHB4
Cn1ccc(-c2cccc(Nc3ccnc4cc(-c5nccs5)ccc34)c2)n1 [GW525701],Kinases covered,EPHB6,EPHB6
COC(=O)C(NC(=O)NC1CCN(c2ccnc(Nc3ccc(F)cc3)n2)C1)c1ccccc1 (stereo not drawn) [GSK1379712],Kinases covered,EPHB6,EPHB6
C=CC(=O)Nc1cc(-c2nn(C3CCC(N4CCN(C(C)=O)CC4)CC3)c3ncnc(N)c23)ccc1Oc1ccccc1 (stereo not drawn) [TX-85-1],Kinases covered,ERBB3,ERBB3
Cc1cc(NC(=O)c2cccc(NC(=O)/C=C/CN(C)C)c2)ccc1Nc1nccc(-c2cccnc2)n1 [JNK-IN-7],Kinases covered,ERK3,ERK3
Cc1ccc(CNC(=O)N2CCC[C@]3(CCN(Cc4ccc(Cl)c(Cl)c4)C3)C2)cc1 [GSK2850163],Kinases covered,ERN1,ERN1
CCCNC(=O)c1ccc(Nc2ncc(C(F)(F)F)c(Nc3ccccc3C(C)=O)n2)c(Br)c1 [BI00801818],Kinases covered,FAK,FAK
CCc1cc(Nc2nccc(-c3c(-c4ccc(OC)c(C(=O)Nc5c(F)cccc5F)c4)nc4ccccn34)n2)c(OC)cc1N1CCC(N2CCN(S(C)(=O)=O)CC2)CC1 [GSK1904529],Kinases covered,FER,FER
same,Kinases covered,FRK,FRK
CNC(=O)c1c(F)cccc1Nc1nc(Nc2cc3c(cc2OC)CCN3C(=O)CN(C)C)nc2[nH]ccc12 [GSK1838705],Kinases covered,FER,FER
COc1cc(OC)cc(-c2cc3cnc(N)nc3nc2NC(=O)NC(C)(C)C)c1 [PFE-PKIS 3],Kinases covered,FGFR1,FGFR1
Cn1ccc2ncnc(Oc3ccc(NC(=O)Nc4ccccc4)cc3)c21 [TPKI-69],Kinases covered,FLT3,FLT3
COc1cc2c(cc1OC)C(=C(Nc1ccccc1)c1cccc(CN)c1)C(=O)N2 [BIBF0846CL],Kinases covered,FLT3,FLT3
COc1cc(N2CCN(C)CC2)ccc1Nc1ncc2c(n1)N(C)c1ccccc1C(=O)N2 [XMD8-87],Kinases covered,FRK,FRK
c1ccc(-c2cc3ccncc3cc2OC2CCNCC2)cc1 [GSK1122999],Kinases covered,GSG2,GSG2
